Source: PubChem
Shn3 3UTR inh – Schnurri-3 reporter inhibition in Clone20 osteoblasts | inhibition, % at 12.5 µM | AID 588674 | Clone20 osteoblast Shn3 3'UTR firefly luciferase, 24 h | hit rate 0.52% among 360,000;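 active = mean inhibition of at least 75% with every replicate also reaching 75%; inconclusive = mean inhibition at least 75% but some replicate below; inactive = mean inhibition below 75%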;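 note: 0% = median of neutral control wells and 100% = pilot-screen positive control compound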
Mdm2-MdmX inh – inhibitors of human Mdm2/MdmX interaction | AID 485346 | O15151+Q00987 | hit rate 3% among 330,000 | inhibition, % at 8 µM | SaOS-2 split-luciferase Mdm2/MdmX complementation, luminescence;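 active = inhibition of at least 50% at 8 µM in the primary screen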
Target sequence (O15151 whole entry, looked up): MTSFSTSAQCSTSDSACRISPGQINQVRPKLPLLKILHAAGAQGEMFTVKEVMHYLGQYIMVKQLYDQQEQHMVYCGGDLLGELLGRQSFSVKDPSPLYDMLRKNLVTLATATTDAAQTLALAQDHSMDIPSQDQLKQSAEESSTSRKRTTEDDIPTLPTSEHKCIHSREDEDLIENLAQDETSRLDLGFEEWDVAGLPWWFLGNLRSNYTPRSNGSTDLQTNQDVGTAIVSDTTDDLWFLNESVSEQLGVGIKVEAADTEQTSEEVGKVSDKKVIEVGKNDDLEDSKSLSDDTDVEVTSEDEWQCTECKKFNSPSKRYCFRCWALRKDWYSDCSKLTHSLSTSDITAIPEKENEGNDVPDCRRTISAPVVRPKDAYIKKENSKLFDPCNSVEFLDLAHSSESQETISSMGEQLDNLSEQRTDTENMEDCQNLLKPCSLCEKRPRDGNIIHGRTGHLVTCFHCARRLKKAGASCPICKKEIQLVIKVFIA
Target sequence (Q00987 whole entry, looked up): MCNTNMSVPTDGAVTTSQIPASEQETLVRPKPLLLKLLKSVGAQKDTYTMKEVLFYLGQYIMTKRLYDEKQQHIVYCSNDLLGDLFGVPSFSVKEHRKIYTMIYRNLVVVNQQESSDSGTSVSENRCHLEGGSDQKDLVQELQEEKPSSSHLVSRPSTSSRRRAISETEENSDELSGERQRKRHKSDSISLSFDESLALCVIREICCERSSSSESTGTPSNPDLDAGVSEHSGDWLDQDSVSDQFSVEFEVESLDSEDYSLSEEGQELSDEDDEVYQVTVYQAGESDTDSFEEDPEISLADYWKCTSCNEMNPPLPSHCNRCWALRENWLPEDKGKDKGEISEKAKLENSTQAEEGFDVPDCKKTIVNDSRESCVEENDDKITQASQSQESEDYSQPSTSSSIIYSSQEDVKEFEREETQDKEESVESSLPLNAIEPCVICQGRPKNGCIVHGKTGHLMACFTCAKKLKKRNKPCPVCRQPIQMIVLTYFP
CSC inhib – blocks cancer stem cells; cancer stem cell-like cells viability, luminescence; inhibition, % at 7.5 µM; hit rate 1.1% among 300,000; AID 2717; in the data active = inhibition above about 75%; inconclusive = no clear call, values can overlap the other calls; tested in HMLE shEcad cells
Gli-Sufu antag – antagonists of Gli-Sufu signaling; Sufu-KO-LIGHT fibroblasts, Gli luciferase reporter luminescence; inhibition, % at 5 µM; AID 588413; hit rate 0.74% among 340,000;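 active = inhibition above about 55%, limit read from the data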;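 note: 0% = DMSO-treated cells and 100% = wells with medium but no cells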
PAX8 reporter – PAX8 transcriptional activity inhibition; inhibition, % at 12.6 µM; hit rate 1.2% among 360,000; RMG-I TPO-luciferase reporter, SteadyGlo, 24 h;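 active = mean replicate inhibition at least 60% with every replicate also reaching 60%; inconclusive = only one of the two criteria is met; inactive = mean below 60% and not all replicates reaching 60%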;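 note: luciferase light reporting Pax8 driven TPO promoter activity; plate controls were median of neutral control wells for no effect and mitoxantrone controls for full effect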
Beta cell apopt – beta cell apoptosis inhibition; INS-1E cytokine-induced death, ATP luminescence, 48 h; percent of positive-control rescue, neutral wells zero; protection from apoptosis, % (test concentration not listed); hit rate 0.8% among 300,000; AID 435005;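 active = Every replicate reaches about 75%, or at least half do and their mean reaches it too, limit read from the data; inconclusive = At least half of replicates reach the limit but their mean does not; inactive = Under half of replicates reach the limit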;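 note: 0% = cytokine-treated negative control wells and 100% = positive control rescue; higher means more ATP so stronger rescue from cytokine killing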
* = called active by the depositor; ? = inconclusive; . = no result given. Rows were chosen to be rich in hits. Some 4% of all compounds tested hit in one or more screens of this group.

SMILES	Shn3 3UTR inh	Mdm2-MdmX inh	CSC inhib	Gli-Sufu antag	PAX8 reporter	Beta cell apopt
COC(=O)c1ccc(C(=O)N(Cc2ccccc2)c2ccccc2)cc1	13.0	46.9	-2.0	-0.8	5.8	1.1
Cc1ccc2ccc3cccnc3c2n1	58.5	.	-9.8	22.6	-13.7	86.3*
CO[C@H]1CN(C)C(=O)c2ccc(NC(=O)c3ccc4c(c3)OCO4)cc2OC[C@H](C)N(CC2CC2)C[C@H]1C	.	.	.	.	-5.9	.
Cc1ccc(S(=O)(=O)Nc2ccc3c(c2)C(=O)N([C@H](C)CO)C[C@@H](C)[C@@H](CN(C)Cc2ccc(C(F)(F)F)cc2)OCCCC[C@H](C)O3)cc1	.	.	.	.	95.7*	.
C[C@@H]1CN([C@@H](C)CO)C(=O)c2cccc(NS(C)(=O)=O)c2O[C@H]1CN(C)Cc1ccncc1	.	.	.	.	-26.1	.
O=C(CSc1ccc2ccccc2c1)N1CCN(c2ccc(O)cc2)CC1	-0.8	6.9	91.4*	24.3	7.0	2.7
CCSc1cc(N2CCOCC2)nc(-c2ccc(Cl)cc2)n1	-17.8	-10.0	.	12.3	135.1*	-7.1
O=c1cc(N2CCCCC2)c(-c2ccccc2)nn1Cc1ccccc1	-0.4	12.7	105.1*	10.0	6.5	4.1
COC1=CC(=O)C=C(OC)C1=O	97.3*	.	.	8.7	78.0*	.
COc1ccc2nc(C)cc(Nc3ccc(C)cc3)c2c1	8.3	17.8	.	9.9	-4.7	.
O=C(Nc1cccc(C(F)(F)F)c1)Oc1ccc(Cl)c2cccnc12	51.1	.	43.2	9.0	14.2	115.5*
CCOCCOC(=O)C(C)Oc1ccc(Oc2ncc(Cl)cc2Cl)cc1 (stereo not drawn)	4.3	-9.4	-8.3	-13.5	70.8*	-1.0
COc1ccc(S(=O)(=O)N(C)C[C@H]2OCCCC[C@H](C)Oc3ccc(NS(=O)(=O)c4ccc(F)cc4)cc3C(=O)N([C@@H](C)CO)C[C@H]2C)cc1	.	.	.	.	-1.9	.
O=C(Cc1cccnc1)N1CC(=O)N2[C@H](CO)[C@H](c3ccc(C#CC4CCCCC4)cc3)[C@H]2C1	.	.	.	.	-5.2	.
CN(C)C(=O)c1cccc(-c2ccccc2[C@@H]2[C@@H](C#N)N(C(=O)C3CC3)[C@H]2CO)c1	.	.	.	.	112.5*	.
COC(=O)[C@]12CCCCC=C1N(CCC1=CCCCC1)C(=O)[C@H](CC(=O)N1CCN(C(=O)c3ccco3)CC1)C2	.	.	.	.	79.0*	.
Cn1cccc1C1C=C(c2ccc(C(C)(C)C)cc2)Nc2ncnn21 (stereo not drawn)	75.0	20.2	12.3	13.0	-14.3	127.1*
CCN(CC)C(=O)Cn1c(=O)n(-c2ccccc2)c(=O)c2c3c(sc21)CCC3	-0.6	-11.1	-5.9	0.8	-1.2	-2.8
CCC(=O)N1[C@@H]2c3cccc(=O)n3C[C@H]1[C@H](CO)[C@H]2C(=O)NCc1ccc(F)cc1	.	.	.	.	-14.2	.
CCn1c2ccccc2c2cc(NS(=O)(=O)c3ccc(C)cc3)ccc21	10.1	44.6	83.5*	1.9	.	-0.7
CCC(=O)N1CCC2(CC1)CN(Cc1ccccc1Cl)[C@H](CO)c1c2c2ccc(OC)cc2n1C	.	.	.	.	9.6	.
Cc1ccc(S(=O)(=O)Nc2ccccc2N(C)S(=O)(=O)c2ccc(C)cc2)cc1	73.5	-18.3	32.2	1.6	-6.0	109.5*
COc1cc(F)c(C2=CC(=O)C[C@H](c3ccc(Cl)cc3)C2)cc1F	0.8	13.1	78.5*	5.8	-35.2	2.2
C=C1C(=O)[C@]23C[C@H]1CCC2[C@@]1(C)C(C[C@@H]3O)[C@](C)(C(=O)OC)CC[C@@H]1O (stereo partly drawn)	99.2*	.	.	.	107.9*	.
O=S(=O)(c1ccc(Cl)cc1)n1ccc2cccnc21	97.8*	-17.9	-8.2	9.3	10.1	3.0
SMILES	Shn3 3UTR inh	Mdm2-MdmX inh	CSC inhib	Gli-Sufu antag	PAX8 reporter	Beta cell apopt
C[C@@H]1CN([C@H](C)CO)C(=O)c2cc(NC(=O)Nc3ccc(C(F)(F)F)cc3)ccc2O[C@@H](C)CCCCO[C@@H]1CN(C)C(=O)NC1CCCCC1	.	.	.	.	85.9*	.
CC1CC(C)C[N+](=C2C=C(N3CCCC3)CC(C)(C)C2)C1 (stereo not drawn)	88.6*	.	.	86.0*	74.8*	.
CCOC(=O)c1nc2sc(C)c(C)c2c(=O)[nH]1	-6.4	9.6	-3.8	-4.4	.	3.9
C[C@H]1CN([C@@H](C)CO)S(=O)(=O)c2ccc(C3=CCCCC3)cc2O[C@H]1CN(C)C(=O)Nc1ccc2c(c1)OCO2	.	.	.	.	-3.4	.
C[C@H]1CN([C@@H](C)CO)S(=O)(=O)c2ccc(-c3ccc(F)cc3)cc2O[C@H]1CN(C)S(C)(=O)=O	.	.	.	.	-0.8	.
COc1cc(NC(C)=O)ccc1NC(=O)c1cc2ccccc2o1	-22.8	-10.4	-3.5	-2.8	-40.5	-3.6
CN(C)C(=O)C[C@H]1C[C@H]2c3cc(NC(=O)C4CCOCC4)ccc3O[C@H]2[C@H](CO)O1	.	.	.	.	-7.2	.
C[C@H](CO)N1C[C@H](C)[C@@H](CN(C)Cc2ccc(F)cc2)Oc2ncc(C#Cc3cccnc3)cc2C1=O	.	.	.	.	-5.8	.
CNC[C@H]1OCCCC[C@@H](C)Oc2ccc(NC(=O)Nc3ccccc3)cc2C(=O)N([C@@H](C)CO)C[C@H]1C	.	.	.	.	-4.9	.
CNC(=O)C[C@H]1CC[C@@H]2[C@H](COc3ccc(NC(=O)c4ccccc4OC)cc3C(=O)N2C)O1	.	.	.	.	-17.8	.
O=C(Nc1cccc(O)c1)C(=O)Nc1ccccn1	11.7	-113.2	13.5	-25.3	67.5*	18.2
COc1ccc(C(C[N+](=O)[O-])c2c(-c3ccccc3)cc3ccccn23)cc1OC (stereo not drawn)	-14.2	36.9	9.9	-6.9	-6.9	1.4
O=C(CN1C(=O)c2ccccc2S1(=O)=O)N1CCN(c2ccccc2F)CC1	-8.4	36.1	11.9	-0.1	.	0.9
O=C(C1=C[C@@H](c2ccc(C(F)(F)F)cc2)C[C@@H](OCCCCO)O1)N1CCN(Cc2ccccc2)CC1	5.3	8.0	-6.7	9.5	-1.6	116.1*
O=[N+]([O-])c1ccc(Sc2cccc[n+]2[O-])c2nonc12	97.9*	.	.	86.3*	102.1*	.
COc1ccc(S(=O)(=O)N(C(C)=O)c2ccc(OC(C)=O)c3ccccc23)cc1[N+](=O)[O-]	9.7	21.7	21.6	13.3	21.3	106.0*
Cc1nn(C)cc1/C=C/C(=O)c1cccs1	-43.6	-105.4	-8.1	-0.2	-215.1	2.0
CC(=O)OCCNc1cc(SCc2ccco2)c2nonc2c1[N+](=O)[O-]	-21.6	.	-0.8	-5.6	.	-4.4
C[C@H](CO)N1C[C@H](C)[C@@H](CN(C)CC2CC2)Oc2ccc(NC(=O)Cc3ccccc3)cc2C1=O	.	.	.	.	-22.7	.
C[C@H](CO)N1C[C@H](C)[C@H](CN(C)Cc2ccc3c(c2)OCO3)OCCCC[C@H](C)Oc2ccc(NS(=O)(=O)c3cccs3)cc2C1=O	.	.	.	.	19.2	.
CCCCOc1ccc(C(=O)NNC(=S)NC(=O)CC)cc1	80.7	.	46.5	16.2	.	78.9*
O=C(CSC1=NNC(c2ccccn2)S1)Nc1ccc(C(F)(F)F)cc1 (stereo not drawn)	5.1	-4.6	93.4*	31.5	40.8	8.6
